In PubChem BioAssay one finds z-score and composite z-score data, which are given here for 9 compounds.

Calls of active or inactive are those of the source. Unless noted, no rule for the calls is given here.

The nature of assay [1]: compound effects on lung adenocarcinoma cell viability – A549, calcein-AM fluorescence, 48 h, basal, profiling panel (AID 1162). Also: test concentration not given here. The settings on record: higher = more signal.
Assay [2] is described as follows: compound effects on differentiated 3T3-L1 adipocyte viability – cell-based, 3T3-L1 adipocytes, calcein-AM fluorescence, 48 h, basal, profiling panel (AID 1163). Also: test concentration not given here. The settings on record: 3T3-L1 adipocytes viability, higher = more signal.
A short description of assay [3]: compound effects on hepatocellular carcinoma cell viability – HepG2, calcein-AM fluorescence, 48 h, basal, profiling panel (AID 1164). Also: test concentration not given here. The following applies: higher = more signal.
Assay [4] can be described thus: compound effects on multiple myeloma cell viability – MM1S, calcein-AM fluorescence, 48 h, basal, profiling panel (AID 1165).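 Also: viability of MM1S multiple myeloma cells under basal unstimulated conditions; test concentration not given here.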 The settings on record: higher = more signal.
The nature of assay [5]: calcein-AM signal in unstimulated myeloma cells – cell-based, calcein-AM fluorescence, 48 h, PK04 Diversity Set, profiling panel (AID 1166).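 Also: cells grown under basal conditions without added stimulus; test concentration not given here.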 The settings on record: RPMI8226 myeloma viability, higher = more signal.
The nature of assay [6]: JC-1 mitochondrial signal, unstimulated HepG2 cells – cell-based, JC-1 fluorescence, 24 h, 100 nL compound, profiling panel (AID 1167). Also: test concentration not given here. The following applies: HepG2 mitochondrial potential, higher = more signal.
A short description of assay [7]: JC-1 mitochondrial signal, unstimulated adipocytes – cell-based, JC-1 fluorescence, 3T3-L1 adipocytes, 24 h, 100 nL compound, profiling panel (AID 1168). Also: test concentration not given here. The settings on record: JC-1 mitochondrial fluorescence, higher = more signal, called active from +8 up or from −8 down.
The nature of assay [8]: JC-1 mitochondrial signal, unstimulated myeloma cells – cell-based, JC-1 fluorescence, RPMI8226, 24 h, 100 nL compound, profiling panel (AID 1169). Also: test concentration not given here. The settings on record: JC-1 mitochondrial potential fluorescence, higher = more signal.
Assay [9] is described as follows: JC-1 mitochondrial signal, unstimulated MM1S myeloma – cell-based, JC-1 fluorescence, 24 h, 100 nL compound, profiling panel (AID 1170). Also: test concentration not given here. The settings on record: MM1S mitochondrial potential, higher = more signal.
A short description of assay [10]: resazurin metabolic signal in A549 cells – cell-based, resazurin fluorescence, 24 h, PK04 Diversity Set, profiling panel (AID 1171). Also: test concentration not given here. The settings on record: A549 viability, higher = more signal, called active from +8 up or from −8 down. In general terms: Resazurin is reduced to fluorescent resorufin, in cell work by metabolically active cells.
The nature of assay [11]: resazurin metabolic signal in HepG2 cells – cell-based, resazurin fluorescence, 24 h, PK04 Diversity Set, profiling panel (AID 1172). Also: test concentration not given here. The settings on record: HepG2 viability, higher = more signal.
Assay [12] can be described thus: budding yeast growth changes without added modifier – OD600, strain BY4716, 24 h, basal condition, primary screen (AID 1173). The settings on record: S. cerevisiae BY4716 growth, OD600, 24 h; higher = more signal, called active from +8 up or from −8 down.
Assay [13] in a line: viability profiling in MM1S myeloma cells – cell-based, resazurin fluorescence, basal, 24 h, PK04 Diversity Set, profiling panel (AID 1174). Also: test concentration not given here. The settings on record: higher = more signal, called active from +8 up or from −8 down.
The target of assay [14] is Dihydroorotate dehydrogenase (quinone), mitochondrial (Plasmodium falciparum (isolate 3D7)) (UniProt Q08210). Kind of assay: inhibition of P. falciparum DHODH – biochemical, C-terminal His tag, absorbance 600 nm, primary screen (AID 1175).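 Also: recombinant parasite enzyme with a five histidine tag at its C terminus; test concentration not given here.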 The settings on record: PfDHODH enzyme, DCIP absorbance 600 nm; higher = more signal, called active from +8 up or from −8 down.
Sequence of Dihydroorotate dehydrogenase (quinone), mitochondrial (Plasmodium falciparum (isolate 3D7)) (Q08210 whole entry, looked up): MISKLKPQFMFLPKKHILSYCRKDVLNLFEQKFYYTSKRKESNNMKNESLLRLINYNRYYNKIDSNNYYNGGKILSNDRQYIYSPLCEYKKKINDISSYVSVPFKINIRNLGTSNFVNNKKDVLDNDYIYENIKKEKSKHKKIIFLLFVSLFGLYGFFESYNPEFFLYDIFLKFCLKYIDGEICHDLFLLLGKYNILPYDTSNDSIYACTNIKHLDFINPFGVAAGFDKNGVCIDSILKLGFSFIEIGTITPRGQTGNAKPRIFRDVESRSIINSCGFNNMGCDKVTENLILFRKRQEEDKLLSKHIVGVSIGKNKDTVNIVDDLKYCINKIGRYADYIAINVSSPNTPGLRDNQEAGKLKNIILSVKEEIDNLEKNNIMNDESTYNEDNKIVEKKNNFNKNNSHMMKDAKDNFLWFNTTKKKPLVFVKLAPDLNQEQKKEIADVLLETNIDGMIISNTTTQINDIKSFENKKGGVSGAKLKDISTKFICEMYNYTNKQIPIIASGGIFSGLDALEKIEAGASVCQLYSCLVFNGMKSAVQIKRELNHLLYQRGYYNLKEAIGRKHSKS
Assay [15] is described as follows: inhibition of PAO1 biofilm formation – strain PAO1, LB-PBS medium, absorbance 600 nm, primary screen (AID 1176). Also: test concentration not given here. The following applies: P. aeruginosa PAO1 growth/biofilm, A600, 12 h; higher = more signal.
Assay [16] in a line: growth modulation of vineyard yeast isolate – strain RM11-1a, OD600, basal, 24 h, primary screen (AID 1177).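 Also: cultures grown under basal conditions with no added stressor; test concentration not given here.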 The following applies: S. cerevisiae RM11-1a growth, OD600, 24 h; higher = more signal, called active from +8 up or from −8 down.
Assay [17] is described as follows: growth of efflux-deficient E. coli DRC39 – strain DRC39, OD650, 24 h, E. coli filamentation inducers, primary screen (AID 1178).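 Also: growth measured as culture turbidity by optical density at 650 nm; test concentration not given here.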 The following applies: E. coli DRC39 acrAB, higher = more signal, called active from +8 up or from −8 down.
Assay [18] is described as follows: growth of efflux-deficient E. coli DRC39 – strain DRC39, OD650, 48 h, E. coli filamentation inducers, primary screen (AID 1179).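 Also: screen aims at cell division blockers that make cells filament.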 The settings on record: E. coli DRC39 delta-acrAB growth, higher = more signal, called active from +8 up or from −8 down.
Assay [19] can be described thus: viability profiling in RPMI8226 myeloma cells – cell-based, resazurin fluorescence, basal, 24 h, PK04 Diversity Set, profiling panel (AID 1180).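 Also: RPMI8826 multiple myeloma cell line at 5000 cells per well; test concentration not given here.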 The following applies: higher = more signal.
The target in assay [20] is E3 ubiquitin-protein ligase XIAP (Homo sapiens) (UniProt P98170). Briefly: small molecules binding XIAP protein – biophysical, small-molecule microarray, fluorescence 635 nm, primary screen (AID 1181).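 Also: score merges 667 nm emission and signal to noise over triplicate slides.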 The settings on record: higher = more signal.
Sequence of E3 ubiquitin-protein ligase XIAP (Homo sapiens) (P98170 whole entry, looked up): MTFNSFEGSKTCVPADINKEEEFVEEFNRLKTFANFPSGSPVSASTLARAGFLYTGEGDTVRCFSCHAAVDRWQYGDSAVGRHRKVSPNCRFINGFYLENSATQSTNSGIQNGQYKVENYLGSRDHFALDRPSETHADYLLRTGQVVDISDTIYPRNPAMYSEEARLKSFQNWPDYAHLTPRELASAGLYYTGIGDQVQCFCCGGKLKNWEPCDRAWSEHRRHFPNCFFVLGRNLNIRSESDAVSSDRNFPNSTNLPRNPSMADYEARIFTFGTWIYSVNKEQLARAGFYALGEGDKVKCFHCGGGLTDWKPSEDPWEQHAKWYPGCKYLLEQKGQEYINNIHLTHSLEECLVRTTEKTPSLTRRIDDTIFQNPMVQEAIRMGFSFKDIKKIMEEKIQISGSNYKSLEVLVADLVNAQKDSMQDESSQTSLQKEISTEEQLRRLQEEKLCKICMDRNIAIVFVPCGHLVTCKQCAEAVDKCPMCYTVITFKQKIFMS

As to `O=C(O)[C@@]1(Cc2ccccc2)N=C(c2ccc(OCCCO)cc2)O[C@H]1c1ccccc1`, the z-score in assay [1] was 0.83; in assay [2], -0.664; in assay [3] it was -0.235; in assay [4], 0.275; in [5] it was 0.237; in [6] it was 0.628. For the same compound, the z-score in assay [7] was 1.29 (inactive); in assay [8] it was -0.182; in assay [9], -0.558; in [10], 0.575 (inactive); in [11] it was 0.712; in [12], -1.12 (inactive). Also, the z-score is 0.551 (inactive) in [13]; -0.692 (inactive) in assay [15]; 0.291 (inactive) in assay [16]; 0.24 (inactive) in [17]; 1.34 (inactive) in assay [18]; 0.655 in assay [19]. The composite z-score in [14] was 1.22 (inactive); in [20] it was -0.0095.
Consider `CCCCC=C[C@@H](NC(=O)c1ccco1)c1ccccc1`, for which the z-score in assay [1] was -1.08; in assay [2], -0.872; in assay [3], 0.264; in [4], -0.499; in assay [5], -1.16; in assay [6], 0.989. Further, the z-score in assay [7] is 0.0899 (inactive); in assay [8], 0.112; in [9], -1.05; in assay [10] it was 0.335 (inactive); in assay [11], 1; in assay [12], 1.42 (inactive). Also, the z-score in assay [13] was 0.356 (inactive); in assay [15] it was -0.126 (inactive); in assay [16], 0.846 (inactive); in assay [17], 0.358 (inactive); in [18], 0.815 (inactive); in assay [19], 0.223. The composite z-score was 0.559 (inactive) in assay [14] and -0.123 in assay [20].
`C=C(COC)/C(=C/C[C@H](OC(=O)c1ccncc1)c1cccc(OCCO)c1)c1cc(C(=O)OC)ccc1OC`: the z-score in assay [1] is 0.404; in assay [2] it was 0.987; in assay [3] it was -0.0353; in [4], -1.15; in [5] it was -0.686; in assay [6] it was 1.51. The z-score is 0.246 (inactive) in assay [7]; -0.351 in [8]; 0.0566 in assay [9]; 1.14 (inactive) in assay [10]; 0.13 in [11]; -0.0964 (inactive) in assay [12]. The z-score was 0.544 (inactive) in assay [13]; -0.21 (inactive) in assay [15]; -0.42 (inactive) in assay [16]; 0.629 (inactive) in assay [17]; 0.237 (inactive) in [18]; 0.406 in [19]. The composite z-score in [14] is -2.67 (inactive); in assay [20], -0.102.
Consider `CN1C(=O)C2C(C1=O)C1C=C(CCCO)C2C(c2cccs2)N1C` (stereo not given), for which the z-score in assay [1] was 0.0141; in [2], -0.388; in assay [3], 0.174; in assay [4], 1.59; in assay [5], 0.664; in [6], 0.699. In addition, the z-score is 0.617 (inactive) in assay [7]; 0.257 in assay [8]; -0.852 in assay [9]; -0.396 (inactive) in assay [10]; -0.341 in [11]; -0.37 (inactive) in assay [12]. Besides, the z-score in assay [13] was -0.739 (inactive); in assay [15] it was -0.146 (inactive); in assay [16] it was 0.185 (inactive); in [17], 0.469 (inactive); in assay [18], 0.742 (inactive); in assay [19], -0.626. Besides, the composite z-score in [14] was -1.36 (inactive); in [20] it was -0.412.
As for `C=C[C@@H](COC(C)=O)N(Cc1ccccc1[N+](=O)[O-])S(=O)(=O)c1ccc(Br)cc1`, the z-score in assay [1] is 1.8; in assay [2] it was 0.425; in [3], -0.491; in assay [4] it was -0.531; in assay [5], 0.0618; in assay [6] it was -0.464. In addition, the z-score in assay [7] is -0.34 (inactive); in assay [8] it was -0.872; in [9], -0.189; in [10] it was -1.61 (inactive); in assay [11], -0.798; in assay [12] it was -2.24 (inactive). Also, the z-score in [13] is -0.504 (inactive); in [15], -0.0963 (inactive); in [16] it was -2.34 (inactive); in assay [17], 1.47 (inactive); in [18], 0.911 (inactive); in [19], 0.0192. Moreover, the composite z-score in assay [14] is -2.79 (inactive); in assay [20], 0.183.
In the case of `COC(=O)[C@@]1(Cc2ccc(OC)cc2)[C@H]2c3cc(C(=O)N(C)C)n(Cc4c(OC)[nH]cc(C)c4=O)c3C[C@H]2CN1C(=O)c1ccccc1`, the z-score in [1] is 0.249; in assay [2] it was -0.0161; in [3], 1.17; in assay [4], 0.685; in assay [5], 1.13; in assay [6] it was 1.95. Moreover, the z-score in assay [7] is 0.274 (inactive); in [8] it was -0.213; in assay [9] it was -1.65; in [10] it was -1.52 (inactive); in assay [11], -0.672; in [12] it was 0.87 (inactive). Besides, the z-score in assay [13] was -2.62 (inactive); in assay [15], 0.7 (inactive); in assay [16], -0.838 (inactive); in assay [17], 0.0795 (inactive); in assay [18], 0.574 (inactive); in assay [19] it was -1.93. Moreover, the figures for the composite z-score in [14] and in assay [20] were -0.967 (inactive) and 0.295, respectively.
Consider `O=C1N(CCS(=O)(=O)c2ccccc2)Cc2ccccc2[C@H]2OC(c3ccc(OCCCO)cc3)=N[C@@]12CCS(=O)(=O)c1ccccc1`, for which the z-score in [1] is 1.02; in assay [2] it was 1.46; in [3], 1.19; in assay [4], 0.222; in [5], 0.117; in [6], 0.0737. The z-score in assay [7] was 0.557 (inactive); in [8], -0.81; in [9] it was -0.848; in assay [10], 0.908 (inactive); in assay [11], 0.759; in [12], 1.83 (inactive). Moreover, the z-score is 0.935 (inactive) in assay [13]; 0.0533 (inactive) in [15]; 3.07 (inactive) in [16]; 1.69 (inactive) in [17]; 1.09 (inactive) in assay [18]; -0.124 in [19]. The composite z-score is -0.796 (inactive) in assay [14] and -0.15 in assay [20].
On to `CO[C@H]1O[C@H](CO)[C@@H](OC(=O)Nc2ccc3c(c2)OCO3)[C@H](OC(=O)Nc2ccccc2)[C@H]1OC(=O)Nc1ccccc1`, for which the z-score in [1] was -2.08; in assay [2] it was 1.11; in [3], -2.7; in [4], -1.67; in [5], -2.56; in [6], -0.812. Moreover, the z-score in [7] is 1.42 (inactive); in assay [8], -0.442; in assay [9], -1.37; in [10], -3.25 (inactive); in [11], -1.78; in assay [12], 1.38 (inactive). The z-score in assay [13] is -3.14 (inactive); in assay [15], -0.329 (inactive); in [16], 2.93 (inactive); in assay [17], 0.402 (inactive); in [18], -0.728 (inactive); in [19] it was -2.41. In addition, the composite z-score in assay [14] was 1.15 (inactive); in [20], 0.137.
In the case of `CCOC(=O)C1=CCC(c2ccc(C#N)cc2)N(S(=O)(=O)c2ccc(C)cc2)C1` (stereo not given), the z-score in assay [1] is -1.14; in assay [2], -0.68; in [3], 0.109; in [4], -0.548; in assay [5], -0.741; in assay [6] it was -0.259. Further, the z-score in assay [7] was 0.345 (inactive); in assay [8], -0.516; in assay [9] it was -1.71; in [10], -0.343 (inactive); in [11], -0.688; in [12], 0.916 (inactive). Also, the z-score in assay [13] was -1.35 (inactive); in [15] it was 0.654 (inactive); in assay [16], 0.906 (inactive); in assay [17] it was -0.445 (inactive); in [18], 0.435 (inactive); in assay [19] it was -1.94. Besides, the composite z-score in assay [14] is -0.496 (inactive); in [20], -0.187.
